Screening results as filed in PubChem.
This is a sample that favours compounds with a hit; in the whole collection about 21% have one here.
Pf growth 96h – Primary qHTS for delayed death inhibitors of the malarial parasite plastid, 96 hour incubation | P. falciparum luciferase reporter growth, 96 h | 320,000 tested, 6.9% active | Potency, µM (doses to about 28.7 µM), inactives show top-dose activity change, negative = inhibition, hits mostly inhibitors; note: potency is the fitted concentration of half-maximal effect; % is set by controls: 0 for no effect and ±100 for the full control effect
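Parasite growth measured via integrated firefly luciferase reporter in P. falciparum. Infected erythrocytes at 2% hematocrit, 0.05% parasitemia final were treated 96 hours at 37 C under 5% CO2, and luminescence was read.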
Cycloheximide cs – Cycloheximide Counterscreen for Small Molecule Inhibitors of Shiga Toxin. cell reporter, cycloheximide protein synthesis inhibition counterscreen. 300,000 tested, 12% active. max response, %; in the data active = max response mostly above about 13%, no sharp cut-off; inactive = mostly below about 14%; note: read at 38.3 µM for the half of the compounds with a filed dose; 0% is about no effect
NS1 inh – qHTS Assay for Inhibitors of Influenza NS1 Protein Function. 270,000 tested, 0.4% active. Potency, µM (doses to about 46.1 µM), inactives show at the top dose activity, positive = more growth. AID 2326, 2010; calls by dose curve; note: potency is the fitted concentration of half-maximal effect; actives are rising curves; nearly all actives have a fitted effect of over 50% in size
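S. cerevisiae expressing influenza A NS1, grown in glucose, washed, then diluted 1:100 into pH 6.0 -URA galactose medium with 23 nl compound. Growth recovery read as OD600; NS1-free strain serves as control.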
Pf growth 48h – Primary qHTS for delayed death inhibitors of the malarial parasite plastid, 48 hour incubation. 310,000 tested, 5.9% active. Potency, µM (highest dose often 28.7 µM), for the others: top-dose activity change, negative = inhibition, hits mostly inhibitors. P. falciparum luciferase growth in erythrocytes, 48 h; note: potency is the fitted concentration of half-maximal effect; % is set by controls: 0 for no effect and ±100 for the full control effect
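Here the parasites carry a stable luciferase gene and grow inside erythrocytes in Albumax-based RPMI medium with compound for one erythrocytic cycle. Activity is scored as loss of luminescent signal.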
Sm TGR block – qHTS Assay for the Inhibitors of Schistosoma Mansoni Peroxiredoxins. Schistosoma mansoni thioredoxin glutathione reductase (TGR), Q962Y6. purified TGR, DTNB reduction, TNB absorbance 405 nm. Potency, µM (titrated, usually from 114 µM), for inactives: at the highest dose activity change, negative = inhibition, hits mostly inhibitors. 360,000 tested, 3% active. AID 485364, 2010; note: potency is the fitted concentration of half-maximal effect; % is set by controls: 0 for no effect and ±100 for the full control effect; nearly all actives have a fitted effect of over 60% in size
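TGR 20 nM + NADPH 100 uM (dispensed conc.), cpd preinc 15 min RT; start with NADPH (500 uM addition) then DTNB (15 mM addition). Kinetic TNB absorbance, 405 nm filter. Four-parameter Hill fit across titration.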
Shiga toxin inh – A qHTS for Small Molecule Inhibitors of Shiga Toxin; inhibition, % at 38.7 µM; 290,000 tested, 9.2% active; Vero cells, Shiga toxin protein synthesis inhibition reporter; AID 2315, 2010; in the data active = inhibition mostly above about 28%, no sharp cut-off; inactive = mostly below about 43%; note: 0% is about no effect
An asterisk follows results filed as active; ? = inconclusive; / = no result given; + = active, no number; [ ] = dose if it differs, or a comment. Unless noted, calls come from the whole dose curve; as a rule, active = well fitted curve in the direction sought with a large enough effect; inconclusive = small, poorly fitted or top-dose-only effect, or another doubt; inactive = no such curve, though single readings can be large; an effect the other way counts as inactive or inconclusive.

SMILES | Pf growth 96h | Cycloheximide cs | NS1 inh | Pf growth 48h | Sm TGR block | Shiga toxin inh
C=CCOc1ccc(/C=C/C(=O)Nc2ccc(C(=O)NC)cc2)cc1 | ? | -5 | 5% | ? | 3% | -15
CCc1ccc(OCC(=O)O/N=C(\N)c2cccnc2)cc1 | 26% | 32* | -2% | 20% | 1% | 44*
CCCC(=O)Nc1cc2c(cc1C(C)=O)OCCO2 | 42% | -2 | -4% | 7% | 13% | 2
Cc1cc(C)cc(NC(=O)c2cc(C)n(Cc3cccs3)c2C)c1 | 117% | 49* | 3% | 138% | 40µM* | 53*
NCC[C@H](N)C(=O)O | / | / | -1% | / | / | /
Cc1cccc(CCNC(=O)Cn2ncc3c(=O)oc4ccccc4c32)c1 | / | / | / | / | 1% | /
CCN1C(=O)/C(=C/C=C2\N(CC)c3cc(S(=O)(=O)N(C)C)ccc3N2c2ccccc2)SC1=S | 13µM* | 1 | 3% | ? | -5% | 15
COc1cccc(C(=O)NN2c3ccccc3CCc3ccccc32)c1 | 13µM* | 14 | 16% | 9.3µM* | 5% | 3
C/C(=N\O)c1ccc2c(c1)OCCO2 | 250% | 11 | / | 38% | -4% | 30
N#Cc1ccc(-c2cccnc2)nc1SCc1ccc(Cl)c(Cl)c1 | ? | -2 | 4% | 9.3µM* | 3% | -4
NS(=O)(=O)c1ccc(CCNc2ccccc2[N+](=O)[O-])cc1 | 33% | 36* | 1% | 57% | 4% | 77*
CCN(CC)c1ccc2cc(-c3nnc(-c4ccncc4)o3)c(=O)oc2c1 | 18% | 28 | 4% | 36% | -25% | +
Cc1cccc(N2CCN(C(=S)NCCc3ccccc3)CC2)c1C | 55% | 17 | 4% | 16% | 4% | 15
C(=N\Nc1nc2ccccc2s1)/c1cccs1 | 7% | 50* | -15% | 2% | 17% | 103*
Cc1nn(CC(=O)NC(C)C(C)C)c(C)c1S(=O)(=O)N1CCCCC1 (configuration not stated) | 0% | / | / | -19% | -9% | /
CCc1nnc(N/N=C/c2cccs2)n1N | ? | 10 | -64% | -5% | -5% | 6
CCOC(=O)Cn1c(=O)n(CC2CCCO2)c2nc(-c3ccccc3OC)nc(C(N)=O)c21 (configuration not stated) | / | / | / | / | -4% | /
Cc1ccccc1C(=O)NNC(=S)NC(=O)c1cccs1 | ? | 21* | -115% | ? | 0% | 20
CS(=O)(=O)Nc1ccc(C(=O)Nc2ccc3ccccc3c2)cc1 | 43% | 35* | 8% | 115% | 5% | /
OCc1nc2ccccc2n1/N=C/c1cccs1 | 3% | 0 | -3% | 24% | 2% | 19
C=CC(=O)c1ccc(CCCCCC)cc1 | / | 6 | / | / | / | 26
COc1ccc2c(C)nc(N/C(N)=N/S(=O)(=O)c3ccc(C)cc3)nc2c1 | ? | -2 | 4% | ? | / | -7
COC(=O)c1c[nH]c(=O)c2ccccc12 | ? | -1 | 4% | 35% | -4% | -16
Cn1c(=O)c2c(SCC(=O)NC3CCCC3)nc(CC(C)(C)C)nc2n(C)c1=O | 13µM* | -3 | 9% | ? | 0% | -1
CCn1cc(Cl)c(C(=O)Nc2cc(C(=O)OC)cc(C(=O)OC)c2)n1 | ? | -4 | 2% | 25% | 6% | -8
SMILES | Pf growth 96h | Cycloheximide cs | NS1 inh | Pf growth 48h | Sm TGR block | Shiga toxin inh
CSC1=NNC(c2ccc(C(C)(C)C)cc2)=NN1 | -26% | 33* | -41% | 34% | -20% | 96*
COC(=O)C(O)(c1ccc(NC(=O)NC2CCCCC2)cc1)C(F)(F)F (configuration not stated) | 30% | 35* | 5% | 121% | 6% | 39*
CCC(=O)OC1=C(C(C)=O)N(Cc2ccccc2)S(=O)(=O)c2ccccc21 | / | / | / | / | -29% | /
O=C(CCn1nc(-c2ccc(Cl)cc2)c2ccccc2c1=O)Nc1ccc(OC(F)(F)F)cc1 | / | / | / | / | -6% | /
CNC[C@H](Cc1ccccc1)NC[C@@H](Cc1cccc2ccccc12)NCCc1ccc(C)cc1 | 2.9µM* | -8 | 3% | 2.6µM* | -2% | -16
CCn1cc(Br)c(C(=O)Nc2ccc(OC)cc2)n1 | / | 21* | -5% | 84% | 0% | 30
COC(=O)C1=C(C(=O)OC)C(c2ccccc2O)c2sc(=O)[nH]c2S1 (configuration not stated) | 5% | -4 | -32% | 10% | 40µM* | -5
Cc1cccc(C(=O)OCC(=O)NC(=O)c2ccccc2)c1O | -4% | / | / | 35% | 50µM* | /
CCOc1cccc(/C=C2\NC(=S)N(c3ccccc3)C2=O)c1O | 128% | 42* | -14% | 116% | -20% | 55*
CCOc1ccccc1OCCCC(=O)Nc1ccc(OC)nc1 | ? | 3 | -18% | -8% | 0% | 2
O=S(=O)(Nc1nc2ccccc2nc1N1CCc2ccccc2C1)c1ccc(Br)cc1 | 82% | 44* | -36% | 196% | -9% | 33*
O=C(NC1CCC(NC(=O)C(F)(F)C(F)F)CC1)C(F)(F)C(F)F (configuration not stated) | 13µM* | 7 | 5% | / | 16%[11.4 µM] | 53
CCOC(=O)c1[nH]c2c(c1Cc1ccccc1OC)C(=O)CC(c1ccc(OCC)cc1)C2 (configuration not stated) | / | / | / | / | 5% | /
Cc1ccc(S(=O)(=O)Nc2ccc(S(=O)(=O)NCC3CCCO3)cc2)cc1 (configuration not stated) | 9% | -7 | 1% | 9% | 2% | -6
Cc1ccc(-n2c(SCC(=O)N3CC(=O)Nc4ccccc43)nc3ccccc3c2=O)cc1C | 8.3µM* | 6 | ? | 10µM* | -2% | 11
O=C(CS(=O)c1ccc(C(F)(F)F)cc1[N+](=O)[O-])Oc1ccccc1 (configuration not stated) | -79% | 25* | -156% | / | 35µM* | -3
Cc1cc2oc(C(=O)Nc3ccc(S(=O)(=O)N(C)c4ccccc4)cc3)cc(=O)c2cc1C | / | / | / | / | 6% | /
